“And” between values parts separate entries of the source, which are not always exact repeats. Equal entries are not always repeated. For part of these data: Measured potencies and affinities stand elsewhere.
Key:
Set-up in all cases: scale not given: direction of the effect not stated beside the values
[1] = target: Protein translocase subunit SecA (Escherichia coli (strain K12)) (UniProt P10408); test: Assay to Identify E. coli SecA ATPase Inhibitors; type: functional; settings: 30 µM
[2] = target: T1, Ubiquitin-activating enzyme e1, putative (Leishmania donovani (strain BPK282A1)) (UniProt E9BSI1); test: Leishmania donovani Ubiquitin Activating Enzyme (LdE1); type: functional; settings: 30 µM
T1 sequence (whole entry): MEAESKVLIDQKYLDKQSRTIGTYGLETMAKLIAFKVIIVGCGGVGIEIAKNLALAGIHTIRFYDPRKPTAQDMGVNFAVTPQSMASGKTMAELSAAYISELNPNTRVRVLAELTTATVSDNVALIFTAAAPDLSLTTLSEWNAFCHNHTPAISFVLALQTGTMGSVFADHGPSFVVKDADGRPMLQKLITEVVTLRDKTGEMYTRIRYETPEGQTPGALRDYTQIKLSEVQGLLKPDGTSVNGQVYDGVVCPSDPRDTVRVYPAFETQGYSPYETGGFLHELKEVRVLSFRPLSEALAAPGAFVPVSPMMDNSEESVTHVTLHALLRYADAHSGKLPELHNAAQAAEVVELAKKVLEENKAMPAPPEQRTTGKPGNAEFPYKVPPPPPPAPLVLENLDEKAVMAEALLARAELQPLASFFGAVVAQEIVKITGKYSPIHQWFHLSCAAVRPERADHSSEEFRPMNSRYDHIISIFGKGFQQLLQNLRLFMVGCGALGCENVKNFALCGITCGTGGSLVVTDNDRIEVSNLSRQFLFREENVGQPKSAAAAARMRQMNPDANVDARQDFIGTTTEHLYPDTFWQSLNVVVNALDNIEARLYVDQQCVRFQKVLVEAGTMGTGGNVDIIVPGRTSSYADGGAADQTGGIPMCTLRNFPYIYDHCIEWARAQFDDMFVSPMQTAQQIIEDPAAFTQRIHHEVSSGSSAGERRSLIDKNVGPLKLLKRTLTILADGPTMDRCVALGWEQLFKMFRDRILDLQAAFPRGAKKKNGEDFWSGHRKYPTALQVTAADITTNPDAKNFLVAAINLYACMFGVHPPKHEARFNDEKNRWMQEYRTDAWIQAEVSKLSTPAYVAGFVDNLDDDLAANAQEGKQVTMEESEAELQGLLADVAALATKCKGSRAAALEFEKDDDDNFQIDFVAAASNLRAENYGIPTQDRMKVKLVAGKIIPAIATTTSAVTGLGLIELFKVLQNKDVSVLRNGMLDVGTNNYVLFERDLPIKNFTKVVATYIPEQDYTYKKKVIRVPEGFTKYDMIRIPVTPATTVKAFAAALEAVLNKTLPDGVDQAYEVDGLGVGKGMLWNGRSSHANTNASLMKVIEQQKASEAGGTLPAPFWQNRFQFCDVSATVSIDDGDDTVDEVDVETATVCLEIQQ

[3] = target: T2, Aspartate--tRNA(Asp/Asn) ligase (Mycobacterium tuberculosis (strain ATCC 25618 / H37Rv)) (UniProt P9WFW3); test: Assay for Asp RNA synthetase-1 from Mycobacterium tuberculosis; type: functional; settings: 30 µM; note: in the data most compounds retested in dose-response had high values
T2 sequence (whole entry): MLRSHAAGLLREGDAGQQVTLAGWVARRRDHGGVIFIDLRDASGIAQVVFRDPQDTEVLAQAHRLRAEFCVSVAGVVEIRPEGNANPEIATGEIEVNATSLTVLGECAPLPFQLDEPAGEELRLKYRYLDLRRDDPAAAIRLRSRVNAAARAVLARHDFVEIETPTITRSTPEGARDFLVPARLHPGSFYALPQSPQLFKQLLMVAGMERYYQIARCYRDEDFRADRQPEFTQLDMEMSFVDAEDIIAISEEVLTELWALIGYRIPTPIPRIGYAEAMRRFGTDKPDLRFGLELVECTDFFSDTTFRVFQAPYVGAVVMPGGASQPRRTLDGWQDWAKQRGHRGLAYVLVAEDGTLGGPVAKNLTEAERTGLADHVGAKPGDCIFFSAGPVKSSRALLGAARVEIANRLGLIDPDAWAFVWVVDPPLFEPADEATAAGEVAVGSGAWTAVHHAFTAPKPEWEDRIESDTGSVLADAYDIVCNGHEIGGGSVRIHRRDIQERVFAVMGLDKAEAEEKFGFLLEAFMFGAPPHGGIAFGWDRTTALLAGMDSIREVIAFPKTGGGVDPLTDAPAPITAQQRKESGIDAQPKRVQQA

[4] = target: AMP-activated protein kinase, AMPK (Homo sapiens) (UniProt P54646+O43741+P54619+Q9UGJ0+Q9Y478+Q13131+Q9UGI9); test: AMP-dependent Kinase enzyme assay. An in vitro enzyme assay that detects ADP turnover that is directly proportional to AMPK activity. This uses naive AMPK that is activated during the assay with MK-8722; type: functional; settings: 30 µM
[5] = target: Sialic acid-binding Ig-like lectin 9 (Homo sapiens) (UniProt Q9Y336); test: Hs-Siglec9 ALPHAscreen SOP 20170721; settings: 10 µM
[6] = tested on: Trypanosoma cruzi; test: Trypanosoma cruzi phosphomannomutase and mannose-1-phosphate guanylyltransferase assay; type: functional; settings: 10 µM
[7] = target: T3, Arginase-2, mitochondrial (Homo sapiens) (UniProt P78540); test: in vitro enzyme assay to detect the production of urea directly proportional to the activity of Arginase II; type: functional; settings: 33.3 µM; note: in the data most compounds retested in dose-response had high values
T3 sequence (whole entry): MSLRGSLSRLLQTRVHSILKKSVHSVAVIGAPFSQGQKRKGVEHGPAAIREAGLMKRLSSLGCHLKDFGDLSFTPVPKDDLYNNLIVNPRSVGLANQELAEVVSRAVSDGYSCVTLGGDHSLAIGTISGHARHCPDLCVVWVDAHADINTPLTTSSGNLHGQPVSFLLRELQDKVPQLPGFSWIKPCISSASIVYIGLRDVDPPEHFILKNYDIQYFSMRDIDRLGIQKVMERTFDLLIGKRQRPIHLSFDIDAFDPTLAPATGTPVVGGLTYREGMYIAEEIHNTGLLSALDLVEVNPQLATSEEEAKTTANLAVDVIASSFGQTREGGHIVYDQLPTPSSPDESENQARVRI

[8] = target: T4, Proteasome subunit beta (Trypanosoma cruzi) (UniProt O96673); test: Trypanosoma cruzi proteasome chymotrypsin-like activity (TcProtChymo) assay.; note: in the data most compounds retested in dose-response had high values; type: functional; settings: 9.37 µM
T4 sequence (whole entry): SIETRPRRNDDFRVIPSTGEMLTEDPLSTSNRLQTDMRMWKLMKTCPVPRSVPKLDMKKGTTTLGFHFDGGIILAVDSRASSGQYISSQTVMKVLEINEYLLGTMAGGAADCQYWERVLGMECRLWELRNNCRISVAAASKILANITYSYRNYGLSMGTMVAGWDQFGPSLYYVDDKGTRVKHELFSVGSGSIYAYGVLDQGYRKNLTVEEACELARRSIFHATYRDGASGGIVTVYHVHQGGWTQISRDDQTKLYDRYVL

[9] = tested on: N/A; test: Trypanosoma cruzi proteasome luciferase counter-screen; type: functional; settings: 9.37 µM
[10] = species on record: Homo sapiens; test: To identify inhibition of the IFN signalling (Jak-Stat) pathway via expression of an eGFP reporter gene under the control of an IFN-stimulated response element (ISRE) containing MxA promoter.; type: functional; settings: 30 µM
[11] = target: Shiga toxin 2 (Escherichia coli O157:H7) (UniProt P09385+P09386); test: E. coli 0.157:H7 Shiga Toxin SOP - stx2 screening assay; type: functional; settings: 30 µM
[12] = target: T5, Tyrosyl-tRNA synthetase, putative (Trypanosoma cruzi (strain CL Brener)) (UniProt Q4DSP6); test: Trypanosoma cruzi tyrosyl tRNA synthetase (TcYRS) _High Tyrosine SOP; type: functional; settings: 30 µM; note: in the data most compounds retested in dose-response had high values
T5 sequence (whole entry): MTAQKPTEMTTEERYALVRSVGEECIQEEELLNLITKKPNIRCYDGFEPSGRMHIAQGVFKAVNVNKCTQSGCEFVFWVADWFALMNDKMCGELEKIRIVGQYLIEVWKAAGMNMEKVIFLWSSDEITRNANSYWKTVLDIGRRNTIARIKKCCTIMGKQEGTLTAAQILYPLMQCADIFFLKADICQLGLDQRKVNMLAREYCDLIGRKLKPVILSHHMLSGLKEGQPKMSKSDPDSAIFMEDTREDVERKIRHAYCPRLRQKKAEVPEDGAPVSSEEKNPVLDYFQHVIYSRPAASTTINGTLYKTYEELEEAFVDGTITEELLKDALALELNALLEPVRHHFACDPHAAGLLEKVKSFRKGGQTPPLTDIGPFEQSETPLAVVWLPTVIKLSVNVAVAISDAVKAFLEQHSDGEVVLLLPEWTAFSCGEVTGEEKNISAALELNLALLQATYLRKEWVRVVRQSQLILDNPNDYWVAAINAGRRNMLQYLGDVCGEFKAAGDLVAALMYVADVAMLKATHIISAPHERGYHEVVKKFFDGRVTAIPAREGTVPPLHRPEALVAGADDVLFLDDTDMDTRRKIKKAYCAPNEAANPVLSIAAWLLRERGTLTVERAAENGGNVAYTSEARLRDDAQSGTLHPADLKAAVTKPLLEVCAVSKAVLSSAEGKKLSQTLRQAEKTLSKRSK

[13] = target: T5, Tyrosyl-tRNA synthetase, putative (Trypanosoma cruzi (strain CL Brener)); test: Trypanosoma cruzi tyrosyl tRNA synthetase (TcYRS) SOP; type: functional; settings: 30 µM
[14] = target: Chromo domain-containing protein 1 (Saccharomyces cerevisiae (strain ATCC 204508 / S288c) (Baker's yeast)) (UniProt P32657); test: ScCHD-1 Enzyme Inhibition Assay; type: functional; settings: 30 µM; note: in the data most compounds retested in dose-response had high values
Chromo domain-containing protein 1 (Saccharomyces cerevisiae (strain ATCC 204508 / S288c) (Baker's yeast)), sequence (P32657 whole entry, the tested form may be a part): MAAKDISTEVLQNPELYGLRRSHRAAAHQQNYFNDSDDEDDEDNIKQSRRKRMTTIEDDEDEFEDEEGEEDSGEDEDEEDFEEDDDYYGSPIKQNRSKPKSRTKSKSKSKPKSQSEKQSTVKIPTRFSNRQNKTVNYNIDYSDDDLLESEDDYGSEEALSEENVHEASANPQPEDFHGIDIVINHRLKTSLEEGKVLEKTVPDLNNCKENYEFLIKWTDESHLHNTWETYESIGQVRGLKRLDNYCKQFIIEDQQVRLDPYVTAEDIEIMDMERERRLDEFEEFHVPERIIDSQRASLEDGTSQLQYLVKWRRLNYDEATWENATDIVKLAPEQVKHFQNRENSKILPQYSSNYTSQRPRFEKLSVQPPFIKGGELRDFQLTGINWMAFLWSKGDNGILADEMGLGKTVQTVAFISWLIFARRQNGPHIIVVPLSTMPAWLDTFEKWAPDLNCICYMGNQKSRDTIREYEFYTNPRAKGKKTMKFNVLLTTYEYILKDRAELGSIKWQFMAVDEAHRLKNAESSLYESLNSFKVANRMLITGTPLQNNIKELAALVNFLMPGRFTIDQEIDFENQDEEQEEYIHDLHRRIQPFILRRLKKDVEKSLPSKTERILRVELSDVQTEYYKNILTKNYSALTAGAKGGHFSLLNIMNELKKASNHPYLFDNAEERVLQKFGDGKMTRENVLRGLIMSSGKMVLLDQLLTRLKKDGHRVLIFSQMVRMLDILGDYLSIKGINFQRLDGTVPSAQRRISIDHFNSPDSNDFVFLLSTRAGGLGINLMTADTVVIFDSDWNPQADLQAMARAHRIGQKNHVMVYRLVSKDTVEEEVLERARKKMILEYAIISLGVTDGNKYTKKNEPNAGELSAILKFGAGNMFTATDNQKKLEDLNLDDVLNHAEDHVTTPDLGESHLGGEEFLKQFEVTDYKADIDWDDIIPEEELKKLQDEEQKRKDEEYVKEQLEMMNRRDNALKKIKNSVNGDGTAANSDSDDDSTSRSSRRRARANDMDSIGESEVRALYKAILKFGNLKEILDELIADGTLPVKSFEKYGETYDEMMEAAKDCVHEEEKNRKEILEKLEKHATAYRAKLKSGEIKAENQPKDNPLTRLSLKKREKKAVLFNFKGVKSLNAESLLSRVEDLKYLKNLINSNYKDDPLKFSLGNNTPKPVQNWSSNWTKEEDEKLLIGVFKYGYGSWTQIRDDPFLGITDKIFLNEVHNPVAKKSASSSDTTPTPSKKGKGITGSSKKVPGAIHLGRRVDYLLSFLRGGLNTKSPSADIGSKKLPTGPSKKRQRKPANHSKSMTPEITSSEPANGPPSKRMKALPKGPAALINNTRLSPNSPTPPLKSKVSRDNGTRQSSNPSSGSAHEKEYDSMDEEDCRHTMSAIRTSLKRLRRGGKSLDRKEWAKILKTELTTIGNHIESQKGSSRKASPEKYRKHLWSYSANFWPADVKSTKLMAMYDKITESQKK

Sialic acid-binding Ig-like lectin 9 (Homo sapiens), sequence (Q9Y336 whole entry): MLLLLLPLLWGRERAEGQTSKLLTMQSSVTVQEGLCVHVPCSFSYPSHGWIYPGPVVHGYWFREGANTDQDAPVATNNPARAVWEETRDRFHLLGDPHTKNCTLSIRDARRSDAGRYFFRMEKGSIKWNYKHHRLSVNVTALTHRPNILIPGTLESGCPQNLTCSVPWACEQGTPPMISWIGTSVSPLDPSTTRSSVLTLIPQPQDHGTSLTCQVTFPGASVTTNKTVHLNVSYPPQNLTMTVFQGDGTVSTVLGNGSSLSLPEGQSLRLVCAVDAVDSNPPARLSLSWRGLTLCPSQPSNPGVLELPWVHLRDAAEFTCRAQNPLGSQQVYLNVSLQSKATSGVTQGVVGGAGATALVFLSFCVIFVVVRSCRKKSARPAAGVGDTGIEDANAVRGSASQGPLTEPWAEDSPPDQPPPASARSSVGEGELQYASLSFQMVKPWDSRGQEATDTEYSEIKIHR
Protein translocase subunit SecA (Escherichia coli (strain K12)), sequence (P10408 whole entry): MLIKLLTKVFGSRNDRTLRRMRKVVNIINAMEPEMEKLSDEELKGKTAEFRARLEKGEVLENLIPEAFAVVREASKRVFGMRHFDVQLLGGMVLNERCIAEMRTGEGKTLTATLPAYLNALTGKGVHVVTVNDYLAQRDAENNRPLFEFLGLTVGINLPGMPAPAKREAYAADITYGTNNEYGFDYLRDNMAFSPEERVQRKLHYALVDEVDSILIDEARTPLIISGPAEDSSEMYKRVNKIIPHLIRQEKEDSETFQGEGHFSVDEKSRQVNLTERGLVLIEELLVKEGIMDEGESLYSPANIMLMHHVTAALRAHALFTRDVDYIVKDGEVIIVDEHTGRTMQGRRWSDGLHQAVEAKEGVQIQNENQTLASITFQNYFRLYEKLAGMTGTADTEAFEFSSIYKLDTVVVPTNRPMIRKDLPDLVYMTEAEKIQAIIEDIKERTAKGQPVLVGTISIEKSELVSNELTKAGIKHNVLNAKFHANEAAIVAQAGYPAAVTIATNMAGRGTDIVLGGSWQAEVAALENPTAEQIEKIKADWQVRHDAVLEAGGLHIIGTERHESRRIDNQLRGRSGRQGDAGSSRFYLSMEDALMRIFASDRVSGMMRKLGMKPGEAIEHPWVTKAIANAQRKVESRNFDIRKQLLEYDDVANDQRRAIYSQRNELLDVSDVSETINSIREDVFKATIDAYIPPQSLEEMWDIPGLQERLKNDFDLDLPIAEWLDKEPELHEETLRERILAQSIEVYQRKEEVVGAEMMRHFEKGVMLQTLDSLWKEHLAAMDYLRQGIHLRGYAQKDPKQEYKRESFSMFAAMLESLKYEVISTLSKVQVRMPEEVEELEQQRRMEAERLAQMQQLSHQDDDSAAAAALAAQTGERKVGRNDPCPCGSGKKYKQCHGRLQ

Compound	Percent Effect [1]	Percent Effect [2]	Percent Effect [3]	Percent Effect [4]	Percent Effect [5]	Percent Effect [6]	Percent Effect [7]	Percent Effect [8]	Percent Effect [9]	Percent Effect [10]	Percent Effect [11]	Percent Effect [12]	Percent Effect [13]	Percent Effect [14]
CC(Cn1cccn1)NCc1csc(-c2cccs2)n1 (configuration not stated)	-0.415%	5.41%	-4.5%	-7.34%	-3.93%	-4.81%	-0.802%	79.3% and 83.2% and 84%	52.8% and 51.5%	17.6%	21.1%	7.39%	13.6%	-4.55%
CC(Cc1c(F)cccc1F)NC(=O)Nc1cnn(CC(N)=O)c1 (configuration not stated)	-4.08%	21.5%	-0.509%	-1.23%	-0.0747%	0.513%	-1.07%	19.7%	–	15%	-36.4%	3.12%	17.7%	-23.1%

— ChEMBL document CHEMBL3988442, “University of Dundee, Small-Polar-MMV Screening Library” (2021)
